Screening data (PubChem BioAssay)
KDM5B inhibitor: KDM5B demethylase inhibition; AID 1347165; 220,000 tested, 2.6% active; Potency, µM (series often up to 57.7 µM), actives largely listed as inhibitors; KDM5B demethylase, FDH-coupled NADH fluorescence (FDH is formaldehyde dehydrogenase); note: potency is the fitted concentration of half-maximal effect; 0% is about no effect; nearly all actives have a fitted effect of over 70% in size
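qHTS format, multiple compound concentrations. Buffer 50 mM HEPES pH 7.5/0.01% Tween-20; 200 nM KDM5BΔAP final; 10 min compound preincubation; substrate-mix levels 12.5 µM peptide, 25 µM α-KG, 0.25 mM NAD⁺; 30 min RT; ΔRFU.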
IP6K1 inh: inhibitors of human IP6K1; IP6K1 kinase, ADP-Glo luminescence, 2 h; hits give low values; 140,000 tested, 0.81% active; AID 1645851; activity change, % (series mostly up to about 58 µM); in the data active = activity change below about -25%; note: % is set by controls: 0 for no effect and ±100 for the full control effect
Target sequence (Q92551 whole entry, looked up): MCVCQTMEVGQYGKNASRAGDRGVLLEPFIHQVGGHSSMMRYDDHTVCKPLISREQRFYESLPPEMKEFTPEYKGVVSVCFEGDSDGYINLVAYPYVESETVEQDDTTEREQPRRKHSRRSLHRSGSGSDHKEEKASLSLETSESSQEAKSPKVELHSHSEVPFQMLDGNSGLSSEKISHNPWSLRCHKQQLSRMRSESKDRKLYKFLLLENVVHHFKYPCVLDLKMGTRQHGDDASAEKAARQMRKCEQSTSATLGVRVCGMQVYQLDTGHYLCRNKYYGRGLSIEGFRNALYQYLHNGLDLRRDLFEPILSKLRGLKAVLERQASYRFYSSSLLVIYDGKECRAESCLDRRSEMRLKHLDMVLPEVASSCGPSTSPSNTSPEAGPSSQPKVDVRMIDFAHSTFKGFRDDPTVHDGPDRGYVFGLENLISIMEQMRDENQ
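ADP-Glo luminescence measures ADP made by human IP6K1 during a 2 h RT reaction with ATP/IP6 (mix at 1.3 mM/130 uM); top library doses 57.5 and 19.1 uM final.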
An asterisk follows results filed as active. Rows were chosen to be rich in hits. Some 2.8% of all compounds tested hit in one or more screens of this group.

`COc1ccccc1N1CCN(c2ncc3c(n2)CCN(Cc2ccccc2C)C3)CC1` gave KDM5B inhibitor inactive and IP6K1 inh 7.
For Cc1ccc(Sc2ccc(N3CCCC(C(=O)Nc4ccc(F)c(Cl)c4)C3)nn2)cc1 (stereo not drawn) the results were KDM5B inhibitor inconclusive and IP6K1 inh -12.
`Cc1cccc(CNC(=O)C(C)C2CCOCC2)c1` (stereo not drawn) gave KDM5B inhibitor inactive and IP6K1 inh 33.
For CCc1nc(CN2CC[C@@H](c3ccc4c(c3)OCO4)[C@H](O)C2)c(C)[nH]1 the results were KDM5B inhibitor 25µM* and IP6K1 inh -3.
For COc1ccc(-n2cc(CN3CCC(O)CC3)c(-c3cccc(F)c3)n2)cc1 the results were KDM5B inhibitor 28µM* and IP6K1 inh 13.
O=C(Cn1ccn2nc3c(c2c1=O)CCCC3)NCc1cccs1 was read as KDM5B inhibitor 20µM* and IP6K1 inh 13.
For Cc1noc(C)c1-c1cc(-c2cccc(F)c2)cn2cncc12 the results were KDM5B inhibitor inconclusive and IP6K1 inh -8.
For O=C1NCCCCCCN(C(=O)c2ccoc2)[C@H]2C[C@H](C(=O)N3CCN(c4ccccn4)CC3)C[C@@H]12 the results were KDM5B inhibitor 32µM* and IP6K1 inh 12.
Screening COCC(=O)NC1CCCN(c2ccc3nnc(C)n3n2)C1 (stereo not drawn) returned IP6K1 inh -3.
COc1ccc(-c2noc(-c3ccc(S(=O)(=O)N(C)C)o3)n2)cc1 was read as KDM5B inhibitor inactive.
For CC1(C(=O)NCC2CC2)CCc2cnc(Nc3ccccc3)nc21 (stereo not drawn) the results were KDM5B inhibitor inactive and IP6K1 inh 8.
c1cc(CN2CCNc3cc(-c4ccsc4)ncc3C2)ccn1 was read as KDM5B inhibitor 35µM* and IP6K1 inh -16.
`CN(CC12CC3CC(CC(C3)C1)C2)C(=O)C1CCN(C(=O)c2ccc(C(F)(F)F)cc2)CC1` gave KDM5B inhibitor inactive.
For CS(=O)(=O)c1ccc(CN2CCC[C@H]2c2nc(-c3ccnc(N4CCOCC4)c3)no2)cc1 the results were KDM5B inhibitor 25µM* and IP6K1 inh 6.
Cc1noc(C)c1CCC(=O)NC1CCCc2c1[nH]c1ccccc21 (stereo not drawn) was read as KDM5B inhibitor 28µM* and IP6K1 inh 3.
`COc1ccc(-c2nc(-c3c(C)noc3C)cc3c2cc(C)n3CCN(C)C)cn1` gave KDM5B inhibitor 40µM* and IP6K1 inh -11.
`Cn1c2c(c3ccccc31)CN(C(=O)c1ccccc1)CC2` gave KDM5B inhibitor inconclusive and IP6K1 inh 3.
`COc1ccc(NC(=O)Cc2c(C)c3c(O)cc(C)cc3oc2=O)cc1OC` gave KDM5B inhibitor inactive.
`Cn1ncc2c(C(=O)NCc3ccc(F)cc3)cc(C(C)(C)C)nc21` gave KDM5B inhibitor 45µM* and IP6K1 inh 7.
For O=C(NCCCc1ccccc1)c1ccc2nnc(-c3cc(F)ccc3F)n2c1 the results were IP6K1 inh 8.
COc1cccc(C(=O)N2CCCn3ccnc3C2C(C)C)c1OC (stereo not drawn) was read as KDM5B inhibitor inactive and IP6K1 inh 2.
c1cc(-c2ccnc3nc(C4CCCCC4)nn23)ccn1 was read as KDM5B inhibitor 32µM* and IP6K1 inh -6.
Cc1c(C(=O)Nc2nccs2)nnn1-c1ccccc1 was read as KDM5B inhibitor inactive.
`O=C(c1ccc(F)cc1)N1CCC2(CC1)CC(N(Cc1ccc(F)cc1)C1CC1)CCO2` (stereo not drawn) gave KDM5B inhibitor inactive and IP6K1 inh -11.
Screening O=C(CCc1cc(Cl)no1)N1CCc2c(nc3cc(-c4ccccc4)[nH]n3c2=O)C1 returned KDM5B inhibitor inconclusive and IP6K1 inh 0.
Screening COc1ccc(OCC2(C)COc3ccc(C(=O)Nc4ccccc4)cc3N2)cc1 (stereo not drawn) returned KDM5B inhibitor 28µM* and IP6K1 inh 1.
Screening COc1ncccc1N1CC2(COCC(=O)N(Cc3cccc(OC(F)(F)F)c3)C2)C1 returned KDM5B inhibitor 7.1µM* and IP6K1 inh 1.
`Cc1cc(C)cc(NC(=O)CSc2nc3c(cnn3-c3ccc(F)cc3)c(=O)[nH]2)c1` gave KDM5B inhibitor inactive and IP6K1 inh -3.
`CSCCC(NC(=O)c1ccccc1Br)C(=O)Nc1cc(Cl)cc(Cl)c1` (stereo not drawn) gave KDM5B inhibitor inactive.
For O=C(NCCO)c1cc2ccccc2[nH]1 the results were KDM5B inhibitor inactive.
COc1cccc(Cc2nc3ccccc3nc2SCC(=O)N2CCc3ccccc32)c1 was read as KDM5B inhibitor inactive and IP6K1 inh -6.
`Cc1nc(C2CC(O)C2)cc(N(C)Cc2ccccc2-n2cccn2)n1` (stereo not drawn) gave KDM5B inhibitor inactive and IP6K1 inh -7.
For O=C([C@@H]1C[C@H](Oc2cccnc2)CN1C(=O)CCc1c[nH]c2ccccc12)N1CCOCC1 the results were KDM5B inhibitor inactive and IP6K1 inh 2.
Cc1nn(C)cc1C(=O)N1CCC2(CC1)CN(c1ncccn1)CC2CO (stereo not drawn) was read as KDM5B inhibitor 28µM* and IP6K1 inh 12.
OCc1cccc(-c2cc(-c3ccncc3)c3cncn3c2)c1 was read as KDM5B inhibitor inconclusive and IP6K1 inh 14.
`O=C(NC1CCC1)C1CCCN(C2CCN(C3Cc4ccccc4C3)CC2)C1` (stereo not drawn) gave KDM5B inhibitor inactive and IP6K1 inh -7.
Cn1cc(-c2cc(=O)c3ccnc(NC4CCOCC4)c3o2)cn1 was read as KDM5B inhibitor inactive and IP6K1 inh -17.
`Cc1nc2cnccn2c1C(=O)NCc1ccc2c(c1)OCO2` gave IP6K1 inh 3.
For Cc1ccc(NC(=O)Nc2ccc(C)n(CC(=O)Nc3ccccc3)c2=O)cc1 the results were KDM5B inhibitor inconclusive and IP6K1 inh -1.
For COc1ccc2c(c1)c(=O)c(S(=O)(=O)c1ccccc1)cn2CC(=O)Nc1ccc(C)c(Cl)c1 the results were KDM5B inhibitor inconclusive and IP6K1 inh 16.
For O=C(c1ccccc1)N1CCNc2cnc(Nc3cccc(F)c3)nc2C1 the results were KDM5B inhibitor inconclusive and IP6K1 inh -6.
For CCc1noc(-c2ccn3c(CNC(=O)Cc4cccc(OC)c4)nnc3c2)n1 the results were KDM5B inhibitor 22µM* and IP6K1 inh 12.
For Cc1ccc(C)c(OC(=O)c2ccccc2F)c1 the results were KDM5B inhibitor inactive.
Screening COc1ccc(C(=O)N[C@@H]2C=C(C(=O)NCCC(N)=O)C[C@@H](O)[C@@H]2O)cc1 returned KDM5B inhibitor inconclusive and IP6K1 inh -1.
O=C(NCCc1ccc(Cl)cc1)c1nc(-c2cccc(C(F)(F)F)c2)c2cnccn12 was read as KDM5B inhibitor 32µM* and IP6K1 inh 0.
Screening N#Cc1ccc(NC2CC(c3cc(N4CCC(O)C4)ncn3)C2)nc1 (stereo not drawn) returned KDM5B inhibitor 32µM* and IP6K1 inh -9.
